Assay results taken from PubChem BioAssay (EPA / NIEHS).
Some structures have more than one record in an assay (separate samples or runs), and their calls can disagree. Calls of active or inactive are those of the source. Rule for the calls: active = hit-call score of the fitted dose curve at least 0.9, where 1 is the maximum; inactive = score below 0.9.

How the values were obtained:
[1] = BSK_hDFCGF_SRB: Viability Assessment in the BioMAP Diversity Plus: hDFCGF Assay (AID 2283061); settings: primary human foreskin fibroblasts;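 note: cells exposed to compound for 24 h before the read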
Method in brief: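 SRB-based viability read on primary human skin fibroblasts at 24 h: TCA fixation, 0.1% dye, 560 nm. Gain or loss of signal is fitted against the DMSO negative control.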

[2] = read-out: TIMP metallopeptidase inhibitor 1 (TIMP1), TIMP1 (gene 7076); assay: BSK_hDFCGF_TIMP1: BioMAP Diversity Plus: hDFCGF Assay for TIMP metallopeptidase inhibitor 1 (TIMP1) Biomarker Activity (AID 2283062); settings: primary human foreskin fibroblasts; actives raise or lower the signal
Method in brief: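 Bidirectional curve fitting against DMSO baseline yielded this endpoint, based on ELISA detection of TIMP-1 in primary human foreskin fibroblasts exposed to compound for 24 h.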

[3] = read-out: Monokine induced gamma interferon (MIG), CXCL9 (gene 4283); assay: BSK_hDFCGF_MIG: BioMAP Diversity Plus: hDFCGF Assay for Monokine induced gamma interferon (MIG) Biomarker Activity (AID 2283063); settings: primary human foreskin fibroblasts; actives raise or lower the signal
Method in brief: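 Endpoint derived by bidirectional fitting relative to DMSO; MIG quantified via ELISA in primary human foreskin fibroblasts harvested 24 h after dosing.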

[4] = read-out: Matrix Metallopeptidase 1 (MMP1), MMP1 (gene 4312); assay: BSK_hDFCGF_MMP1: BioMAP Diversity Plus: hDFCGF Assay for Matrix Metallopeptidase 1 (MMP1) Biomarker Activity (AID 2283064); settings: primary human foreskin fibroblasts; actives raise or lower the signal
Method in brief: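 Primary human foreskin fibroblasts in the hDFCGF system were dosed with test chemical, and MMP1 was measured by ELISA 24 h later. Values come from bidirectional curve fitting against the DMSO baseline.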

[5] = read-out: Vascular cell adhesion molecule 1 (VCAM1), VCAM1 (gene 7412); assay: BSK_hDFCGF_VCAM1: BioMAP Diversity Plus: hDFCGF Assay for Vascular cell adhesion molecule 1 (VCAM1) Biomarker Activity (AID 2283065); settings: primary human foreskin fibroblasts; actives raise or lower the signal;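 for AC50: VCAM-1 protein level quantified by ELISA after 24 h chemical exposure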
Method in brief: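 Measured after 24 h chemical treatment of primary human skin fibroblasts, VCAM-1 was detected by ELISA and concentration-response analysed in both directions versus DMSO vehicle.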

[6] = read-out: Intercellular Adhesion Molecule 1 (ICAM1), ICAM1 (gene 3383); assay: BSK_KF3CT_ICAM1: BioMAP Diversity Plus: KF3CT Assay for Intercellular Adhesion Molecule 1 (ICAM1) Biomarker Activity (AID 2283067); settings: primary human keratinocytes with fibroblasts; actives raise or lower the signal
Method in brief: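 Bidirectional curve fitting against a DMSO baseline was applied to ICAM-1 ELISA signal from primary human skin co-cultures harvested 24 h after treatment, with SRB staining of parallel wells for overt cytotoxicity.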

[7] = read-out: Interferon-gamma inducible Protein 10 (IP10), CXCL10 (gene 3627); assay: BSK_KF3CT_IP10: BioMAP Diversity Plus: KF3CT Assay for Interferon-gamma inducible Protein 10 (IP10) Biomarker Activity (AID 2283068); settings: primary human keratinocytes with fibroblasts; actives raise or lower the signal
Method in brief: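 KF3CT co-culture (keratinocytes + foreskin fibroblasts), 24 h compound, IP-10 by ELISA; bidirectional fit vs DMSO baseline.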

[8] = BSK_KF3CT_SRB: Viability Assessment in the BioMAP Diversity Plus: KF3CT Assay (AID 2283069); settings: primary human keratinocytes with fibroblasts;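 note: total protein by sulforhodamine B staining as a cytotoxicity measure; read 24 h after compound addition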
Method in brief: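 Human primary keratinocyte plus foreskin fibroblast co-culture exposed to chemicals for 24 h. Total protein measured by 0.1% sulforhodamine B staining after 10% TCA fixation, read at 560 nm; bidirectional fitting versus DMSO baseline.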

[9] = read-out: Interleukin-1 alpha (IL1a), IL1A (gene 3552); assay: BSK_KF3CT_IL1a: BioMAP Diversity Plus: KF3CT Assay for Interleukin-1 alpha (IL1a) Biomarker Activity (AID 2283070); settings: primary human keratinocytes with fibroblasts; actives raise or lower the signal
Method in brief: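 Human keratinocyte plus foreskin fibroblast primary co-culture, sampled 24 h after chemical dosing. IL-1a measured by ELISA; responses fitted bidirectionally against DMSO baseline (negative control), so gain or loss of signal both count.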

[10] = read-out: TIMP metallopeptidase inhibitor 2 (TIMP2), TIMP2 (gene 7077); assay: BSK_KF3CT_TIMP2: BioMAP Diversity Plus: KF3CT Assay for TIMP metallopeptidase inhibitor 2 (TIMP2) Biomarker Activity (AID 2283071); settings: primary human keratinocytes with fibroblasts; actives raise or lower the signal
Method in brief: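 Keratinocyte–fibroblast co-culture, 24 h exposure; TIMP-2 ELISA, DMSO-normalised bidirectional fit. Parallel SRB (0.1%, TCA-fixed, 560 nm) total-protein staining gauges cytotoxicity.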

[11] = read-out: Transforming growth factor beta 1 (TGFb1), TGFB1 (gene 7040); assay: BSK_KF3CT_TGFb1: BioMAP Diversity Plus: KF3CT Assay for Transforming growth factor beta 1 (TGFb1) Biomarker Activity (AID 2283072); settings: primary human keratinocytes with fibroblasts; actives raise or lower the signal
Method in brief: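 Signal changes in either direction, relative to DMSO, define activity here. TGF-b1 is read by ELISA from a human keratinocyte-fibroblast co-culture 24 h post-dose.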

[12] = read-out: C-C motif chemokine 2 (Homo sapiens) (UniProt P13500); assay: BSK_KF3CT_MCP1: BioMAP Diversity Plus: KF3CT Assay for Monocyte Chemoattractant Protein 1 (MCP1/CCL2) Biomarker Activity (AID 2283073); settings: primary human keratinocytes with fibroblasts; actives raise or lower the signal
Method in brief: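 Biomarker MCP-1 is measured by ELISA in primary human keratinocytes co-cultured with foreskin fibroblasts, 24 h after chemical treatment; DMSO serves as the negative control and activity baseline.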

[13] = read-out: Matrix Metallopeptidase 9 (MMP9), MMP9 (gene 4318); assay: BSK_KF3CT_MMP9: BioMAP Diversity Plus: KF3CT Assay for Matrix Metallopeptidase 9 (MMP9) Biomarker Activity (AID 2283074); settings: primary human keratinocytes with fibroblasts; actives raise or lower the signal;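 for AC50: MMP9 protein level quantified by ELISA in the co-culture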
Method in brief: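 Keratinocyte plus foreskin fibroblast human primary skin co-culture was dosed with chemical and MMP-9 was quantified by ELISA 24 h later. Bidirectional curve fitting used DMSO as negative control and activity baseline.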

[14] = read-out: urokinase plasminogen activator (uPA), PLAU (gene 5328); assay: BSK_KF3CT_uPA: BioMAP Diversity Plus: KF3CT Assay for urokinase plasminogen activator (uPA) Biomarker Activity (AID 2283075); settings: primary human keratinocytes with fibroblasts; actives raise or lower the signal
Method in brief: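 Human keratinocyte plus foreskin fibroblast primary co-culture exposed to chemical for 24 h. uPA levels were quantified by ELISA, and activity was fitted bidirectionally against a DMSO negative-control baseline.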

CD40, CD40 (gene 958) = assay: BSK_LPS_CD40: BioMAP Diversity Plus: LPS Assay for CD40 Biomarker Activity (AID 2283076); settings: primary human HUVEC with PBMC; actives raise or lower the signal
Method in brief: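 Using a multiplexed primary human co-culture (umbilical vein endothelium plus PBMC), CD40 was read by ELISA 24 h after dosing, with cytotoxicity tracked by sulforhodamine B staining of parallel cultures and activity fitted bidirectionally versus DMSO.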

[15] = read-out: E-selectin (Homo sapiens) (UniProt P16581); assay: BSK_LPS_Eselectin: BioMAP Diversity Plus: LPS Assay for Eselectin Biomarker Activity (AID 2283077); settings: primary human HUVEC with PBMC; actives raise or lower the signal
Method in brief: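 Dose chemical onto LPS-driven HUVEC/PBMC co-culture; after 24 h, run ELISA for E-selectin; fit up- and down-going responses relative to DMSO control.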

[16] = read-out: Interleukin-8 (IL8), CXCL8 (gene 3576); assay: BSK_LPS_IL8: BioMAP Diversity Plus: LPS Assay for Interleukin-8 (IL8) Biomarker Activity (AID 2283078); settings: primary human HUVEC with PBMC; actives raise or lower the signal
Method in brief: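 In this LPS system, chemical-treated human umbilical vein endothelium/PBMC co-cultures were harvested at 24 h for IL-8 ELISA.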

[17] = BSK_LPS_SRB: Viability Assessment in the BioMAP Diversity Plus: LPS Assay (AID 2283079); settings: primary human HUVEC with PBMC;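 note: total protein by sulforhodamine B absorbance as a cytotoxicity measure; measured one day after compound addition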
Method in brief: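 Cytotoxicity endpoint in human endothelial–PBMC co-culture: 24 h exposure, then SRB (0.1%) staining, 560 nm read.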

[18] = read-out: Interleukin-1 alpha (IL1a), IL1A (gene 3552); assay: BSK_LPS_IL1a: BioMAP Diversity Plus: LPS Assay for Interleukin-1 alpha (IL1a) Biomarker Activity (AID 2283080); settings: primary human HUVEC with PBMC; actives raise or lower the signal
Method in brief: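 Primary human HUVEC and PBMC co-culture stimulated with LPS is dosed and harvested at 24 h. Both increases and decreases in ELISA-measured IL-1a are scored relative to DMSO.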

[19] = read-out: Plasminogen activator inhibitor-1 (PAI1), SERPINE1 (gene 5054); assay: BSK_hDFCGF_PAI1: BioMAP Diversity Plus: hDFCGF Assay for Plasminogen activator inhibitor-1 (PAI1) Biomarker Activity (AID 2283066); settings: primary human foreskin fibroblasts; actives raise or lower the signal
Method in brief: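 PAI-1 levels, determined by ELISA, served as the endpoint in human foreskin fibroblast cultures exposed to compound for 24 h, with DMSO as baseline.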

Measured: AC50

Sequence of E-selectin (Homo sapiens) (P16581 whole entry, looked up): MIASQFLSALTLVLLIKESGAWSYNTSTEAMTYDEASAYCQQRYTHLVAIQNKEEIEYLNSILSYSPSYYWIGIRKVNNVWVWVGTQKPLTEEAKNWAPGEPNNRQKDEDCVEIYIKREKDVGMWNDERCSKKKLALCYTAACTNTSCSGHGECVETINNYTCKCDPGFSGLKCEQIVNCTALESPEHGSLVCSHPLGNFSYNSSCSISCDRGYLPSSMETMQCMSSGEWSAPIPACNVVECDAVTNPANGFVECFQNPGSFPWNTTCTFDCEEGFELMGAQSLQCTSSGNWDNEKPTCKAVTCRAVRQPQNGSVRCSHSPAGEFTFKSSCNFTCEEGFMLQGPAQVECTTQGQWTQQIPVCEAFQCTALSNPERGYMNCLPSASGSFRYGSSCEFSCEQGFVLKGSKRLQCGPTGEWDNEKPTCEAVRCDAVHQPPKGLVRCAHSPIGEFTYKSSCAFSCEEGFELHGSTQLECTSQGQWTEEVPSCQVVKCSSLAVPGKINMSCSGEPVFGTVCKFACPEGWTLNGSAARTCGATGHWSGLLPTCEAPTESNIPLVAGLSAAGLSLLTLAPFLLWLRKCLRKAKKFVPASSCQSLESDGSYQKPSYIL

CCOC(=O)/C=C(C)/C=C/C[C@@H](C)CCCC(C)C
active: [1] 25.1 µM | [2] 26.6 µM | [3] 33.2 µM | [4] 32.4 µM | [5] 20.7 µM | [6] 34.5 µM | [7] 33.4 µM | [8] 33.8 µM | [9] 26.3 µM | [10] 27 µM | [11] 13.5 µM | [12] 7.27 µM | [13] 30.2 µM | [14] 31.2 µM | CD40, CD40 (gene 958) 20 µM | [15] 34.8 µM | [16] 32.7 µM | [17] 38.7 µM | [18] 33.3 µM

COC(=O)c1sccc1S(=O)(=O)NC(=O)Nc1nc(C)nc(OC)n1
not listed: [6]
inactive: all other assays above

C[C@]12CCC(=O)C[C@@H]1CC[C@@H]1[C@@H]2CC[C@]2(C)[C@@H](O)CC[C@@H]12
active: [15] 28.1 µM | [17] 19.8 µM
inactive: all other assays above

COC(=O)Cc1ccccc1
not listed: [11]
inactive: all other assays above

O=C(O)CCC(F)(C(F)(F)F)C(F)(F)F
active: [5] 7.04 µM
inactive: [1] | [2] | [3] | [4] | [5] | [6] | [7] | [8] | [9] | [10] | [12] | [13] | [14] | CD40, CD40 (gene 958) | [15] | [16] | [17] | [18]

COC[C@H](C)N(C(=O)CCl)c1c(C)csc1C
not listed: [19]
inactive: all other assays above
